Data from ChEMBL document CHEMBL4513216, “Probing the Open Global Health Chemical Diversity Library for Multistage-Active Starting Points for Next-Generation Antimalarials” (ACS Infect Dis, 2020).
Screen size: about 69,000 compounds; about 8,600 (12%) showed an effect of 50% or more. The entries come from a sample that favours strong results as a whole.

What follows are molecules tested on Plasmodium berghei (assay: Screen against P. berghei liver stage (PbLuc), transformed with Luciferase, at 10uM). Details: tested at 10 uM.
Type: functional, HepG2

Structure (SMILES) | INHIBITION
CCn1c(C2CCCN(Cc3ccc(F)cc3Cl)C2)nn(C)c1=O (centres undefined) | -36.4%
CC(C)c1cnc(CN(C)C2CCN(CCS(C)(=O)=O)C2)o1 (centres undefined) | 38.5%
CC(NC(=O)c1ccoc1)c1ccc2c(c1)CCC(=O)N2 (centres undefined) | -6.14%
Cc1ncc(CN2CCC(c3nc4cc(Cl)ccc4o3)CC2)s1 | 83.3%
CCc1nnc(CN(CC)C(=O)C2CCC(=O)N(C3CCCC3)C2)o1 (centres undefined) | 15.3%
CNC(=O)C1CN(C(=O)c2ccccc2)Cc2cn(C)nc21 (centres undefined) | 18.9%
CCN(Cc1cnn(C)c1)C[C@H]1CC[C@@H](Cc2ccc(C)nc2)O1 | 12.9%
COc1ccc(CNC(C)c2ccccc2Cl)c(OC)c1OC (centres undefined) | 48.3%
CCC[C@H]1CN(c2cncc(C(=O)N3CCCCC3)n2)C[C@@H]1N(C)C | -12.2%
O=C(NCC1CCOC1)Nc1ccc(OCC(F)(F)F)nc1 (centres undefined) | 23.2%
CCn1cc(NC(=O)CN2CCC(Oc3ccc(F)cc3)CC2)c(C)n1 | 58%
CC(=O)Nc1nc(CN2CCOC(Cn3nc(C)cc3C)C2)cs1 (centres undefined) | 15.6%
COc1ccc(NC(C)=O)c(N2CCN(C(C)=O)CC2)n1 | 80.1%
Cc1noc(C2CCCN(C(=O)CCCNc3ncccn3)C2)n1 (centres undefined) | 8.535%
Cn1ccnc1C(=O)N1CCC2(CCN2Cc2ccc(F)cc2)C1 (centres undefined) | 25.8%
Cc1cccc(C(=O)NCc2ccccc2)n1 | 21%
CN(Cc1cc[nH]n1)C(=O)c1cn(Cc2ccccc2Cl)nn1 | 39.4%
Cc1nc(CNCC2CN(C3CC3)CCO2)cs1 (centres undefined) | 27.4%
Cc1noc(CCCC(=O)NC(C)c2ccccn2)n1 (centres undefined) | 13.9%
CC(C)c1nn(C)c(N2CCOCC2)c1CNCc1nncn1C | -18.9%
Cc1noc(C)c1CN1CCCC1c1nnc2ccccn12 (centres undefined) | 17.5%
Cc1nnsc1-c1nnc2sc(C(C)C)nn12 | 12.5%
CNC(=O)CNCc1c[nH]nc1-c1cc2ccccc2o1 | 1.51%
CN(C)C(=O)c1n[nH]c2c1CN(CC1CCC1)C2 | 30.5%
CC(C)c1cc(C(=O)NCCN2CCCCC2CO)on1 (centres undefined) | 15%
O=C(c1cnccn1)N1CCC2(CC1)CC(Oc1ccccc1)CO2 (centres undefined) | 41.3%
CC(C)Cn1ncc(C(=O)NS(=O)(=O)c2ccccc2)c1C1CC1 | 79.7%

Structure (SMILES) | INHIBITION
Cc1occc1C(=O)N1CCCC2(CCN(c3ccsc3)C2=O)C1 (centres undefined) | 56.7%
CCC[C@@H]1CN(Cc2cc(C#N)n(C)c2C)C[C@H]1NS(C)(=O)=O | 64.4%
Cc1nc(Nc2nnc(C)s2)cc(C2CCCN2C(C)C)n1 (centres undefined) | -15.3%
Cc1nc(O)cc(C2CCN(Cc3ccc(F)c(F)c3)C2)n1 (centres undefined) | 30.8%
O=C(NC[C@@H]1C[C@@H]2CN(C(=O)CO)C[C@H]2O1)c1ccsc1 | 52.1%
Cn1cnc2cc(NC(=O)c3n[nH]c4c3CCC4)ccc21 | -136%
COc1c(C)cnc(CN2CCCCC2CCN2CCOCC2)c1C (centres undefined) | 56.1%
Cn1cccc1C(=O)N1CCCCC12CC(=O)N(c1cccnc1)C2 (centres undefined) | -80.2%
CCCC(C(=O)NCCc1nc(C)cs1)N(C)C (centres undefined) | 26%
CCCOCCN1CCN(c2ncnc3[nH]ccc23)CC1 | -24%
c1cncc(C2COC3(CCN(Cc4ccsc4)CC3)C2)c1 (centres undefined) | 46.1%
O=C([C@H]1C[C@H]2OCC[C@H]2N(Cc2ccoc2)C1)N1CCCO1 | 19.4%
CCOc1ccc(C(=O)NC2CC2)cc1C | 57%
CCS(=O)(=O)CCN(C)C(=O)NC(C)c1ccc(C)s1 (centres undefined) | 22.6%
CN1CCN(C)C2(CCN(Cc3ccsc3)CC2)C1=O | 5.04%
N#CC(NC(=O)CCCOc1cccnc1)c1ccccc1Cl (centres undefined) | 40.9%
Cc1cc(-c2cccc(-c3ccn(CCCO)n3)c2)nc(N(C)C)n1 | -22.8%
CC(C)N1C(=O)CN(CCOCCO)CC1(C)C | 23.1%
Cc1noc(C)c1CN1CCC2(CCN(Cc3cccc(F)c3)CC2)C1 | 60.2%
O=C(COC1CCCC1)N1C[C@@H]2COC[C@]2(COc2cccnc2)C1 | 40.3%
Cc1nc(C)n(C2CCCN(C(=O)c3c[nH]c(C(C)C)n3)C2)n1 (centres undefined) | 40.9%
CC(NC(=O)N1CCS(=O)(=O)CC1)c1c(F)cccc1Cl (centres undefined) | -5.275%
CC(C)OCCCNC(=O)CC1(Cn2cnnn2)CCCCC1 | -22.2%
CCn1cc(CNC(=O)CCn2ncc3c(Cl)cccc32)cn1 | 54.9%
COc1ncc(NS(=O)(=O)c2ccc(OC)c(C)c2)c(OC)n1 | 69.6%
CCC(CC)C(=O)NS(=O)(=O)c1ccc(C#N)cc1C(F)(F)F | 11.9%
CN(CCCO)Cc1cc(Cl)ccc1OCC(O)CN1CCCCCC1 (centres undefined) | -50.7%
